Test results as given in PubChem BioAssay AID1159580 (chemical genetic matrix, 2015).
The whole screen tested about 5,500 compounds, of which about 2,000 (36%) were called active. Roughly 18% stayed inconclusive and do not appear here. Rule as the data show it: active = normalized growth mostly below about 0.91 (no sharp cut-off); inconclusive = no clear call, values can overlap the other calls; inactive = mostly above about 0.92. This is one part of the list.

Test: chemical genetic growth profiling, strain panel (AID 1159580);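 also: tested at 20 µM; growth read once vehicle control cultures reached saturation at 30 °C; 1 = growth at the plate median or of vehicle wells; lower values mean less growth of the strain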
Settings: growth OD

Measured: normalized growth

COc1ccc(C[C@H]2NC[C@H](O)[C@H]2OC(C)=O)cc1
inactive: S. cerevisiae deletion strains, locus YKL009W, strain mrt4, stronger effect = lower value 0.966 | S. cerevisiae deletion strains, locus YKL068W, stronger effect = lower value 0.998 | S. cerevisiae deletion strains, locus YKL085W, strain MDH1 (second series), stronger effect = lower value 1.01 | S. cerevisiae deletion strains, locus YKL085W, strain MDH1, stronger effect = lower value 1.01 | S. cerevisiae deletion strains, locus YKR026C, strain gcn3, stronger effect = lower value 0.985 | S. cerevisiae deletion strains, locus YKR091W, strain srl3, stronger effect = lower value 1 | S. cerevisiae deletion strains, locus YLL041C, strain sdh2, stronger effect = lower value 0.986 | S. cerevisiae deletion strains, locus YLR102C, strain apc9, stronger effect = lower value 1.01 | S. cerevisiae deletion strains, locus YLR113W, strain HOG1, stronger effect = lower value 0.977 | S. cerevisiae deletion strains, locus YLR320W, strain mms22, stronger effect = lower value 0.957 | S. cerevisiae deletion strains, locus YLR384C, strain iki3, stronger effect = lower value 1 | S. cerevisiae deletion strains, locus YML120C, strain ndi1, stronger effect = lower value 0.98 | S. cerevisiae deletion strains, locus YML124C, strain tub3, stronger effect = lower value 0.988 | S. cerevisiae deletion strains, locus YMR078C, strain ctf18, stronger effect = lower value 1.02 | S. cerevisiae deletion strains, locus YMR129W, stronger effect = lower value 0.961 | S. cerevisiae deletion strains, locus YNL071W, strain lat1, stronger effect = lower value 0.975 | S. cerevisiae deletion strains, locus YNL183C, strain NPR1, stronger effect = lower value 0.97 | S. cerevisiae deletion strains, locus YNL250W, strain rad50, stronger effect = lower value 0.986 | S. cerevisiae deletion strains, locus YNL271C, strain bni1, stronger effect = lower value 0.995 | S. cerevisiae deletion strains, locus YNL298W, strain CLA4, stronger effect = lower value 0.98 | S. cerevisiae deletion strains, locus YNL322C, strain KRE1 (second series), stronger effect = lower value 1.01 | S. cerevisiae deletion strains, locus YNR049C, strain mso1, stronger effect = lower value 1 | S. cerevisiae deletion strains, locus YOR069W, strain VPS5, stronger effect = lower value 0.973 | S. cerevisiae deletion strains, locus YOR080W, strain dia2, stronger effect = lower value 0.952 | S. cerevisiae deletion strains, locus YOR144C, strain elg1, stronger effect = lower value 1.01 | S. cerevisiae deletion strains, locus YOR231W, strain MKK1, stronger effect = lower value 0.954 | S. cerevisiae deletion strains, locus YOR316C, strain cot1, stronger effect = lower value 0.993 | S. cerevisiae deletion strains, locus YPL078C, strain atp4, stronger effect = lower value 0.919 | S. cerevisiae deletion strains, locus YPL106C, strain sse1, stronger effect = lower value 0.873 | S. cerevisiae deletion strains, locus YPL240C, strain hsp82, stronger effect = lower value 0.942 | S. cerevisiae deletion strains, locus YPL256C, strain CLN2, stronger effect = lower value 0.947 | S. cerevisiae deletion strains, locus YPR119W, strain clb2, stronger effect = lower value 1.07 | S. cerevisiae deletion strains, locus YPR141C, strain kar3, stronger effect = lower value 0.986
active: S. cerevisiae deletion strains, locus YKL160W, strain elf1, stronger effect = lower value 0.776 | S. cerevisiae deletion strains, locus YKL190W, strain CNB1, stronger effect = lower value 0.206 | S. cerevisiae deletion strains, locus YKR001C, strain vps1, stronger effect = lower value 0.367 | S. cerevisiae deletion strains, locus YLL001W, strain dnm1, stronger effect = lower value 0.884 | S. cerevisiae deletion strains, locus YLL026W, stronger effect = lower value 0.807 | S. cerevisiae deletion strains, locus YLR027C, strain aat2, stronger effect = lower value 0.659 | S. cerevisiae deletion strains, locus YLR039C, strain RIC1, stronger effect = lower value 0.567 | S. cerevisiae deletion strains, locus YLR058C, strain SHM2, stronger effect = lower value 0.61 | S. cerevisiae deletion strains, locus YLR221C, strain rsa3, stronger effect = lower value 0.853 | S. cerevisiae deletion strains, locus YLR258W, strain gsy2, stronger effect = lower value 0.734 | S. cerevisiae deletion strains, locus YLR262C, strain YPT6 (second series), stronger effect = lower value 0.769 | S. cerevisiae deletion strains, locus YLR262C, strain YPT6, stronger effect = lower value 0.386 | S. cerevisiae deletion strains, locus YLR268W, strain sec22, stronger effect = lower value 0.854 | S. cerevisiae deletion strains, locus YLR330W, strain CHS5, stronger effect = lower value 0.87 | S. cerevisiae deletion strains, locus YLR342W, strain FKS1 (second series), stronger effect = lower value 0.126 | S. cerevisiae deletion strains, locus YLR342W, strain FKS1, stronger effect = lower value 0.412 | S. cerevisiae deletion strains, locus YLR357W, strain rsc2, stronger effect = lower value 0.826 | S. cerevisiae deletion strains, locus YLR370C, strain arc18, stronger effect = lower value 0.877 | S. cerevisiae deletion strains, locus YLR371W, strain rom2, stronger effect = lower value 0.728 | S. cerevisiae deletion strains, locus YLR418C, strain cdc73, stronger effect = lower value 0.28 | S. cerevisiae deletion strains, locus YML016C, strain PPZ1, stronger effect = lower value 0.625 | S. cerevisiae deletion strains, locus YML032C, strain rad52, stronger effect = lower value 0.868 | S. cerevisiae deletion strains, locus YMR058W, strain fet3, stronger effect = lower value 0.891 | S. cerevisiae deletion strains, locus YMR125W, strain sto1, stronger effect = lower value 0.862 | S. cerevisiae deletion strains, locus YMR205C, strain PFK2, stronger effect = lower value 0.692 | S. cerevisiae deletion strains, locus YMR223W, strain ubp8, stronger effect = lower value 0.723 | S. cerevisiae deletion strains, locus YMR231W, strain pep5, stronger effect = lower value 0.752 | S. cerevisiae deletion strains, locus YMR263W, strain SAP30, stronger effect = lower value 0.852 | S. cerevisiae deletion strains, locus YMR307W, strain GAS1, stronger effect = lower value 0.237 | S. cerevisiae deletion strains, locus YNL067W, strain RPL9B, stronger effect = lower value 0.663 | S. cerevisiae deletion strains, locus YNL128W, strain TEP1, stronger effect = lower value 0.353 | S. cerevisiae deletion strains, locus YNL153C, strain GIM3, stronger effect = lower value 0.62 | S. cerevisiae deletion strains, locus YNL209W, strain ssb2, stronger effect = lower value 0.74 | S. cerevisiae deletion strains, locus YNL233W, strain BNI4, stronger effect = lower value 0.582 | S. cerevisiae deletion strains, locus YNL248C, strain rpa49, stronger effect = lower value 0.745 | S. cerevisiae deletion strains, locus YNL307C, strain MCK1, stronger effect = lower value 0.496 | S. cerevisiae deletion strains, locus YNL322C, strain KRE1, stronger effect = lower value 0.0901 | S. cerevisiae deletion strains, locus YNR052C, strain pop2, stronger effect = lower value 0.448 | S. cerevisiae deletion strains, locus YOL006C, strain TOP1, stronger effect = lower value 0.0919 | S. cerevisiae deletion strains, locus YOL012C, strain htz1 2.18 [resistant] | S. cerevisiae deletion strains, locus YOL147C, strain pex11, stronger effect = lower value 0.884 | S. cerevisiae deletion strains, locus YOR001W, strain rrp6, stronger effect = lower value 0.891 | S. cerevisiae deletion strains, locus YOR061W, strain CKA2, stronger effect = lower value 0.624 | S. cerevisiae deletion strains, locus YOR070C, strain gyp1, stronger effect = lower value 0.775 | S. cerevisiae deletion strains, locus YOR083W, strain WHI5, stronger effect = lower value 0.657 | S. cerevisiae deletion strains, locus YOR106W, strain vam3, stronger effect = lower value 0.345 | S. cerevisiae deletion strains, locus YOR136W, strain idh2, stronger effect = lower value 0.914 | S. cerevisiae deletion strains, locus YOR184W, strain ser1, stronger effect = lower value 0.463 | S. cerevisiae deletion strains, locus YOR265W, strain rbl2, stronger effect = lower value 0.851 | S. cerevisiae deletion strains, locus YOR270C, strain vph1, stronger effect = lower value 0.354 | S. cerevisiae deletion strains, locus YOR290C, strain snf2, stronger effect = lower value 0.763 | S. cerevisiae deletion strains, locus YPL051W, strain arl3, stronger effect = lower value 0.738 | S. cerevisiae deletion strains, locus YPL055C, strain LGE1, stronger effect = lower value 0.0822 | S. cerevisiae deletion strains, locus YPL241C, strain CIN2, stronger effect = lower value 0.652 | S. cerevisiae deletion strains, locus YPR163C, strain tif3, stronger effect = lower value 0.718 | S. cerevisiae deletion strains, locus YPR167C, strain met16, stronger effect = lower value 0.807 | S. cerevisiae deletion strains, strain wtn01, stronger effect = lower value 0.301 | S. cerevisiae strains, strain wild type, stronger effect = lower value 0.117
